Assay outcomes (PubChem BioAssay)
Calb FLC – affects C. albicans growth with fluconazole; C. albicans CaCi-2 (fluconazole-resistant clinical isolate) + fluconazole, Alamar Blue growth, 48 h; growth inhibition, % (concentration not given with the values); hit rate 0.57% among 300,000;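 active = growth inhibition above about 58% in most replicates, limit read from the data, passing the limit was not always enough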;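 note: all wells also contain fluconazole at 8 µg/ml as a sub-toxic cotreatment; 0% = median of DMSO wells and 100% = median of geldanamycin control wells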
Mdm2 MdmX PPI – disrupts the human Mdm2-MdmX interaction. SaOS-2 split-luciferase Mdm2/MdmX complementation, luminescence. O15151+Q00987. AID 485346. hit rate 3% among 330,000. inhibition, % at 8 µM;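 active = inhibition of at least 50% at 8 µM in the primary screen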
Target sequence (O15151 whole entry, looked up): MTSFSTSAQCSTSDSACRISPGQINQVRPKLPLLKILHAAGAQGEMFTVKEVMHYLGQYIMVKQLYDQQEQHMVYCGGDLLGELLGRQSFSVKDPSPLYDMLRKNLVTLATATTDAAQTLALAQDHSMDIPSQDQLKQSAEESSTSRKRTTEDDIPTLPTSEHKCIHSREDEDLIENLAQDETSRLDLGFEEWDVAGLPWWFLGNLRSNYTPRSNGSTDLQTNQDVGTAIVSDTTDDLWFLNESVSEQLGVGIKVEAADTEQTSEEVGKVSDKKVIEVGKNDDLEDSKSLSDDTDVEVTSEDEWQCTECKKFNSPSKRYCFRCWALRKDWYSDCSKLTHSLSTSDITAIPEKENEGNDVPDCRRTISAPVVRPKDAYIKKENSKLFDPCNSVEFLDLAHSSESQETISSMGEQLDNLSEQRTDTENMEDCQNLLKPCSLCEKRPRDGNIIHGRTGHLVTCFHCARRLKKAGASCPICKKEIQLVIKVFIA
Target sequence (Q00987 whole entry, looked up): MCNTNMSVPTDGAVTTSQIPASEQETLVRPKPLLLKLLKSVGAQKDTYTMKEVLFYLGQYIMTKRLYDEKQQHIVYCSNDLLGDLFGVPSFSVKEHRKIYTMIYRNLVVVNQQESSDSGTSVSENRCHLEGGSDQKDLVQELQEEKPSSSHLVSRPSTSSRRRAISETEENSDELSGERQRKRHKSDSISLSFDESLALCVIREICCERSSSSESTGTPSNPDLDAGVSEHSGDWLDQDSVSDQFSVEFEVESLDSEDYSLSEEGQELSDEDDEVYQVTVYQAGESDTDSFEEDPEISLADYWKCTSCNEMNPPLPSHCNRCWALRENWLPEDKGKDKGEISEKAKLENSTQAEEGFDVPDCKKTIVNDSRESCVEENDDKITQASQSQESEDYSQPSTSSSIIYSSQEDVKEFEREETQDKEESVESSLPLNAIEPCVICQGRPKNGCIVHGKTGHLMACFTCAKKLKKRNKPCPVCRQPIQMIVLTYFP
Beta apoptosis – blocks beta cell apoptosis | INS-1E cytokine-induced death, ATP luminescence, 48 h; percent of positive-control rescue, neutral wells zero | protection from apoptosis, % (no concentration beside the values) | hit rate 0.8% among 300,000 | AID 435005;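 active = Every replicate reaches about 75%, or at least half do and their mean reaches it too, limit read from the data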;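 note: 0% = cytokine-treated negative control wells and 100% = positive control rescue; higher means more ATP so stronger rescue from cytokine killing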
CSC inhib – cancer stem cell inhibition | cancer stem cell-like cells viability, luminescence | inhibition, % at 7.5 µM | hit rate 1.1% among 300,000; in the data active = inhibition above about 75%; tested in HMLE shEcad cells
MPTP block – inhibitors of mitochondrial permeability transition pore | isolated mouse mitochondria, Ca2+ swelling absorbance, 30 min | inhibition, % at 10 µM | hit rate 1.4% among 360,000 | AID 602449;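 active = inhibition of 50% or more, scaled per plate between neutral and stimulator controls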;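 note: 0% = DMSO wells given calcium and 100% = 1 mM EGTA wells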
MPTP counter – membrane potential counter-screen of mitochondrial pore inhibitors. shares compounds with MPTP block. inhibition, % at 10 µM. hit rate 78% among 5,000. isolated mitochondria, Rhodamine 123 fluorescence. AID 624504; in the data active = inhibition above about 22%;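 note: 0% = DMSO vehicle and 100% = positive control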
MPTP swell DR – dose response confirmation of mitochondrial permeability transition pore inhibitors. shares compounds with MPTP block. isolated mitochondria swelling, absorbance. IC50, µM. hit rate 58% among 780; in the data active = IC50 below about 20 µM
MPTP cs DR – counter-screen for mitochondrial permeability transition pore inhibitors, dose response | IC50, µM | isolated mitochondria counterscreen, fluorescence read-out | shares compounds with MPTP block | hit rate 49% among 780; in the data active = IC50 below about 80 µM
* = called active by the depositor; nt = not tested or not shown. Most compounds without a hit are left out; they make up all but 4.8% or so of the library.

SMILES	Calb FLC	Mdm2 MdmX PPI	Beta apoptosis	CSC inhib	MPTP block	MPTP counter	others
Cc1ccc(C2=NN(CC(=O)NCCN(CC(C)C)CC(C)C)C(=O)CC2)cc1	1.2	27.4	-1.9	1.3	-0.1	nt
CCNc1nc(NCC)nc(N/N=C/c2ccc(N(C)C)cc2)n1	-2.1	-18.5	1.8	-4.8	-2.7	nt
Cc1nn(Cc2c(F)c(F)c(F)c(F)c2F)c(C)c1NC(=O)c1cccc(COc2ccccc2Cl)c1	-3.5	-21.6	12.2	10.0	-2.0	nt
O=C(NCc1ccc2c(c1)OCO2)c1ccccc1Cl	-32.0	-18.9	-0.9	-4.5	0.8	nt
COc1ccc(Cc2c(-c3ccc(F)cc3)nc3ccc(Cl)cn23)c(C)c1	nt	nt	nt	nt	-0.4	nt
COC(=O)c1sc(NC(=S)NC(=O)c2cccc(Br)c2)nc1C	1.0	6.7	2.4	11.3	89.5*	49.2*
O=C1Nc2ccccc2C(O)(C(=O)NCc2ccco2)N1c1ccc(Cl)cc1 (stereo not given)	-0.3	-55.0	-0.3	1.3	89.7*	86.9*
Cc1ccc(C23CC4CC(CC(CN)(C4)C2)C3)cc1	9.9	nt	nt	nt	80.1*	-14.6	MPTP swell DR=4.99*;MPTP cs DR=74.6*
N/C(Cc1nc(-c2ccc(F)cc2)cs1)=N\O	-4.1	-9.0	-5.4	-26.7	0.4	nt
COC(=O)[C@@]12C[C@@H](CC(=O)NCc3cccc4ccccc34)C(=O)N(Cc3ccco3)C1=CCC(C)(C)C2	nt	nt	nt	nt	-2.1	nt
COc1ccc(N2CCN(C(=O)COC(=O)CCc3ccccc3OC)CC2)cc1	-1.8	4.0	0.0	-9.8	-1.7	nt
CC(C)(C)C1CCc2c(sc(NC(=O)CSc3ncn[nH]3)c2C#N)C1 (stereo not given)	-4.5	32.1	16.2	93.2*	52.0*	66.4*
CN(C)CCNc1ncnc2c1cnn2-c1ccc(Cl)cc1	1.2	15.9	7.2	12.4	78.0*	-19.6	MPTP swell DR=8.36*;MPTP cs DR=>80
N#Cc1c(NC(=O)CSc2ncn[nH]2)sc2c1CCCC2	39.8	33.7	-3.1	15.4	5.6	nt
CC(=O)c1cccc(NC(=O)Nc2csc3c2CCCC3)c1	11.2	-2.3	2.8	-9.3	80.2*	93.9*
Cc1ccc(NC(=S)Nc2cccc3ccccc23)cc1F	5.2	19.2	19.7	36.3	64.1*	84.3*
CCN(CC)c1ccc(NC(=O)c2ccccc2Br)cc1S(=O)(=O)Nc1ccccc1OC	-19.9	-6.3	33.3	3.3	6.6	nt
Cc1cccc(NC(=O)Nc2ccc([N+](=O)[O-])cc2)n1	10.4	-8.7	6.2	1.1	69.4*	54.2*
COC(=O)c1cccc(C#CC(NP(=O)(c2ccccc2)c2ccccc2)c2ccccc2)c1 (stereo not given)	12.7	29.8	11.3	34.2	-2.4	nt
COc1ccc(CCNC(=O)c2cc(-c3cc(Cl)cc(Cl)c3)oc2C)cc1	0.1	29.5	0.9	-11.5	77.2*	20.9*
Cc1sc2ncnc(N3CCN(S(=O)(=O)c4ccccc4)CC3)c2c1C	nt	2.6	99.1*	nt	93.7*	89.4*
CC1Cc2cc(S(=O)(=O)NCc3ccccc3)ccc2N1C(=O)C1CCC1 (stereo not given)	0.4	-2.4	6.6	4.8	72.2*	53.2*
Cc1cc2c(cc1C)N(C(=O)CSC1=NCCS1)C(C)(C)c1ssc(=S)c1-2	5.3	42.7	-3.9	nt	0.9	nt
c1ccc2c(c1)[nH]c1c(N3CCCC3)ncnc12	10.6	17.3	46.8	nt	0.2	nt
CCOC(=O)Cc1csc(NC(=O)c2ccc(N3CCOCC3)cc2[N+](=O)[O-])n1	nt	25.7	0.0	nt	-0.3	nt
SMILES	Calb FLC	Mdm2 MdmX PPI	Beta apoptosis	CSC inhib	MPTP block	MPTP counter	others
COc1ccc(CCN=Cc2c(C)[nH]n(-c3ccc([N+](=O)[O-])cc3)c2=O)cc1OC	-1.4	2.1	5.9	15.5	0.9	nt
Cn1cc(S(=O)(=O)N2CCc3ccccc32)cc1C(=O)NC(C)(C)C	1.3	12.3	41.0	0.7	50.0*	79.5*
O=C(Cn1c2ccc(F)cc2c2nc3n(c(=O)c21)CCS3)NCC1CCCO1 (stereo not given)	-1.9	-3.7	-10.4	0.3	0.1	nt
O=C(CNc1cccc(S(=O)(=O)N2CCCC2)c1)Nc1ccc(C(F)(F)F)cc1	-0.3	-2.3	24.8	9.9	51.8*	85.2*
O=[N+]([O-])c1ccc2nc(NS(=O)(=O)c3ccc(F)cc3)sc2c1	5.0	-14.2	-3.8	9.8	1.6	nt
CN(C)S(=O)(=O)c1cccc(NC(=O)CSc2ncnc3ccccc23)c1	7.9	14.6	-2.6	6.0	84.2*	66.4*
COc1ccc2oc(C(=O)N3CCN(S(=O)(=O)c4c(C)c(C)cc(C)c4C)CC3)c(C)c2c1	nt	nt	nt	nt	1.3	nt
Cc1nc2ccc(NS(=O)(=O)c3ccc(C)c(C)c3)cc2s1	4.8	-19.7	28.4	7.8	96.3*	94.4*
COc1ccc(-n2c(N)c(C(=O)Nc3c(C)n(C)n(-c4ccccc4)c3=O)c3nc4ccccc4nc32)cc1	-1.7	32.5	5.1	8.2	3.5	nt
COC1=CC(=O)OC(c2cccc(C#N)c2)C1 (stereo not given)	nt	nt	nt	nt	1.0	nt
COc1ccc(OCCOC(=O)c2[nH]c(C)c(C(C)=O)c2C)cc1	7.5	12.7	20.8	10.2	56.3*	30.7*
CN(C)Cc1c(C(=O)N/N=C/c2cccc(OCc3ccccc3)c2)nnn1-c1nonc1N	10.2	-14.9	-7.1	-8.2	65.0*	80.2*
Cn1cc(CCNC(=O)C2CCC(=O)N(CCc3ccc(Cl)cc3)C2)cn1 (stereo not given)	4.0	-7.5	-1.8	-14.9	-0.4	nt
O=C(Nc1ccc(Br)cc1)/C(=C/c1cccc([N+](=O)[O-])c1)NC(=O)C1CCCCC1	10.8	-1.0	1.8	-6.3	89.7*	83.9*
CCCNC(=O)C1(C)CCN(C(=O)c2cc(C(C)(C)C)nn2C)C1 (stereo not given)	nt	nt	nt	nt	-1.6	nt
Cc1ccc2ncnc(Nc3cccc(C(=O)O)c3)c2c1	17.4	-16.4	2.3	-16.0	-1.3	nt
O=[N+]([O-])c1ccc(S(=O)(=O)Nc2nc3ccccc3nc2Nc2ccccc2)cc1	105.5*	25.2	12.0	6.5	105.5*	85.7*
CC(C)N=C(N)N=C(N)Nc1ccc(Cl)cc1	nt	26.8	nt	nt	6.0	nt
CC(NC(=O)C1CCN(CCOc2ccc(Cl)cc2)CC1)c1cccc2ccccc12 (stereo not given)	nt	nt	nt	nt	4.2	nt
Cc1cc(C)cc(-c2nnc(SCC(=O)NCC3CCCO3)o2)c1 (stereo not given)	nt	nt	nt	nt	-1.3	nt
Cc1cc(O)c(/C=N/OCc2ccc(Cl)cc2Cl)c(=O)o1	-1.9	17.3	-7.4	6.0	0.2	nt
CC1CCCC(C)N1C(=O)COC(=O)CSc1ccc(C(N)=O)cc1[N+](=O)[O-] (stereo not given)	-1.5	3.0	-2.9	-11.2	0.9	nt
